Source: PubChem
In the library only some 19% were active in any assay of this set; here they are far more common.
uPA surface inh = qHTS for Inhibitors of Cell Surface uPA Generation; AID 540303, 2011; cell surface uPA generation assay, qHTS; actives 0.31% (n = 330,000); Potency, µM (titrated, usually from 38.3 µM), for the others: at the highest dose activity change, negative = inhibition, actives largely listed as inhibitors; active means well fitted inhibition curve with a large enough effect; inconclusive means small, poorly fitted or top-dose-only effect; inactive means no such curve, though single readings can be large or run the other way; tested in mouse RAW 264.7 cells; further: potency means the concentration at half of the fitted maximal effect; nearly all actives have a fitted effect of over 55% in size
DT40 TDP1 CPT = qHTS for Inhibitors of human tyrosyl-DNA phosphodiesterase 1 (TDP1): qHTS in cells in presence of CPT. actives 12% (n = 420,000). AID 686979, 2013. chicken DT40 Tdp1-/-;hTDP1 cells + 20 nM CPT, ATP luminescence, 48 h. Potency, µM (series often up to 46.2 µM), without a hit: top-dose activity change, negative = growth inhibition, actives largely listed as inhibitors; further: potency means the concentration at half of the fitted maximal effect; nearly all actives have a fitted effect of over 55% in size
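Cell growth measured by CellTiter-Glo luminescence after a minimum 48 h, 37 C compound exposure with 20 nM CPT in Tdp1-knockout DT40 cells stably expressing hTDP1, seeded 400/well; qHTS titration format.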
TDP1 cell noCPT = qHTS for Inhibitors of human tyrosyl-DNA phosphodiesterase 1 (TDP1): qHTS in cells in absence of CPT; Potency, µM (titrated, usually from 46.2 µM), without a hit: at the top dose activity change, negative = growth inhibition, hits mostly inhibitors; actives 15% (n = 420,000); DT40 Tdp1-/- hTDP1 cells, no CPT, ATP luminescence, 48 h; AID 686978, 2013; further: potency means the concentration at half of the fitted maximal effect; nearly all actives have a fitted effect of over 55% in size
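Stably hTDP1-transfected Tdp1-null chicken DT40 cells were treated with library compounds minus camptothecin and grown for at least 48 hr at 37 °C, after which cellular ATP was quantified by luminescence.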
IL-1B inflam inh = qHTS for Inhibitors of Inflammasome Signaling: IL-1-beta AlphaLISA Primary Screen. activity change, % at 57.5 µM. actives 4.7% (n = 360,000). THP-1 LPS/ATP IL-1B secretion, AlphaLISA, 16 h; stronger effect = lower value; in the data active means activity change below about -50%; inconclusive means mostly about -30% to -49%
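Secreted IL-1B measured by AlphaLISA bead assay after 16 h compound exposure of THP-1 cells; compounds (final up to 57.5 uM) added 1 h before LPS (250 ng/mL) and ATP (1.25 mM) stimulation; lower signal means less secretion.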
HT1080-NT tox = qHTS for induction of synthetic lethality in tumor cells producing 2HG: qHTS for the HT-1080-NT fibrosarcoma cell line; actives 1.6% (n = 360,000); HT-1080-NT fibrosarcoma viability, CellTiter-Glo ATP luminescence, 48 h; Potency, µM (highest dose often 46.1 µM), for the others: at the top dose activity, negative = less viability, most hits filed as cytotoxic;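 further: NT is the 2HG producing partner of a matched IDH1 knockdown line; potency means the concentration at half of the fitted maximal effect; 0% = DMSO-treated cells and -100% = media-only wells without cells; nearly all actives have a fitted effect of over 55% in size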
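Luminescent CellTiter-Glo readout after 48 hours of compound exposure at 37 degrees C defined viability of HT-1080-NT cells. Activity was normalized to DMSO wells and cell-free media wells; concentration-response curves were fitted and assigned curve classes.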
HT1080 IDH1KD tx = qHTS for induction of synthetic lethality in tumor cells producing 2HG: qHTS for the HT-1080-IDH1KD cell line; HT-1080 IDH1 knockdown viability, ATP luminescence, 48 h; Potency, µM (highest dose often 46.1 µM), inactives show at the top dose activity, negative = toxicity, usual class: cytotoxic; actives 2% (n = 360,000); AID 686971, 2013;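 further: potency means the concentration at half of the fitted maximal effect; 0% = DMSO wells and -100% = cell-free medium wells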
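CellTiter-Glo luminescence after 48 h compound exposure at 37 degrees C of IDH1-knockdown HT-1080 cells in 5% FBS RPMI. %Activity scaled between DMSO wells and cell-free media wells, with curves fitted and assigned curve classes.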
The depositor's hits bear a star. Unless noted, the call rests on the fitted dose curve; in most records, active means well fitted curve in the direction sought with a large enough effect; inconclusive means small, poorly fitted or top-dose-only effect, or another doubt; inactive means no such curve, though single readings can be large; an effect the other way counts as inactive or inconclusive. Unless noted, on the % scale 0 is the no-effect control and ±100 the full control effect.

How did CCc1ccc(C(c2ccccc2)c2c[nH]c3ccc(C)cc23)s1 (stereo not drawn) do in these assays?
DT40 TDP1 CPT: inconclusive; TDP1 cell noCPT: 16.4µM*

What do the screens show for `COCCCNC(=O)c1c(N)n(-c2ccccc2)c2nc3ccccc3nc12`?
uPA surface inh: -1.9%; DT40 TDP1 CPT: inconclusive; TDP1 cell noCPT: 18.4µM*; IL-1B inflam inh: inconclusive; HT1080-NT tox: -0.3%; HT1080 IDH1KD tx: -12.9%

How did CC(=O)C1=CCC(c2cccs2)N(S(=O)(=O)c2ccc(C)cc2)C1 (stereo not drawn) do in these assays?
DT40 TDP1 CPT: inconclusive; TDP1 cell noCPT: inconclusive; IL-1B inflam inh: 13.0; HT1080-NT tox: -11.9%; HT1080 IDH1KD tx: -4.4%

What do the screens show for `O=[N+]([O-])c1cc(Cl)c(Cl)c(Cl)c1Cl`?
uPA surface inh: 1.0%; DT40 TDP1 CPT: -16.8%; TDP1 cell noCPT: inconclusive; IL-1B inflam inh: -92.7*; HT1080-NT tox: -0.3%; HT1080 IDH1KD tx: 19.9%

How did CNC(=S)/N=C(\Nc1ccc(C)cc1)c1ccccc1 do in these assays?
uPA surface inh: 9.8%; DT40 TDP1 CPT: 8.5%; TDP1 cell noCPT: inconclusive; HT1080-NT tox: 1.0%; HT1080 IDH1KD tx: 16.5%

Results for COc1cc(C2c3c(-c4ccccc4O)n[nH]c3C(=O)N2Cc2ccncc2)ccc1O (stereo not drawn) ?
DT40 TDP1 CPT: -6.4%; TDP1 cell noCPT: -7.2%

How did O=C1c2ccccc2C(=O)c2c1ccc1c(=O)n(C3CCCCC3)[nH]c21 do in these assays?
uPA surface inh: -0.3%; DT40 TDP1 CPT: inconclusive; TDP1 cell noCPT: 23.1µM*; IL-1B inflam inh: -11.5; HT1080-NT tox: -17.4%; HT1080 IDH1KD tx: -14.4%

Results for COc1cccc(/C=N/NC(=O)NC23CC4CC(CC(C4)C2)C3)c1O ?
uPA surface inh: -10.9%; DT40 TDP1 CPT: -27.1%; TDP1 cell noCPT: inconclusive; IL-1B inflam inh: -12.1; HT1080-NT tox: inconclusive; HT1080 IDH1KD tx: 18.4µM*

How did N#Cc1c[nH]n2c(NC3CCCC3)c(-c3ccc(Br)cc3)nc12 do in these assays?
DT40 TDP1 CPT: 18.4µM*; TDP1 cell noCPT: 23.1µM*

Results for CCc1ccccc1NS(=O)(=O)c1ccc(OC)c2ncccc12 ?
uPA surface inh: 10.9%; DT40 TDP1 CPT: 18.4µM*; TDP1 cell noCPT: 10.3µM*; IL-1B inflam inh: 28.0; HT1080-NT tox: -5.0%; HT1080 IDH1KD tx: 0.0%

What do the screens show for `CC1(Cc2cc(Cl)ccc2C(F)(F)F)C(=O)Nc2ccc(-c3ccc(F)c(Cl)c3)cc21` (stereo not drawn)?
DT40 TDP1 CPT: inconclusive; TDP1 cell noCPT: inconclusive; IL-1B inflam inh: -28.2; HT1080-NT tox: inconclusive; HT1080 IDH1KD tx: -9.0%

Results for Cc1cc(N(C)C)cc(C)c1C=O ?
DT40 TDP1 CPT: -6.9%; TDP1 cell noCPT: -0.3%

How did CCC(C(=O)Nc1ccccc1N1CCCC1)c1ccccc1 (stereo not drawn) do in these assays?
uPA surface inh: -3.6%; DT40 TDP1 CPT: inconclusive; TDP1 cell noCPT: 16.4µM*; IL-1B inflam inh: 0.0; HT1080-NT tox: 4.9%; HT1080 IDH1KD tx: -10.1%

How did C[C@H]1CCCCO[C@@H](CN(C)S(=O)(=O)c2ccc(Cl)cc2)[C@@H](C)CN([C@@H](C)CO)C(=O)c2cc(NS(=O)(=O)c3ccccc3)ccc2O1 do in these assays?
DT40 TDP1 CPT: inconclusive; TDP1 cell noCPT: inconclusive; IL-1B inflam inh: 2.9; HT1080-NT tox: 3.1%; HT1080 IDH1KD tx: 5.7%

What do the screens show for `CNc1cc(OC)c(C(=O)N[C@H]2CCN(Cc3ccccc3)[C@H]2C)cc1Cl`?
DT40 TDP1 CPT: 10.6µM*; TDP1 cell noCPT: 11.9µM*

Results for O=C(c1ccccc1)N1CCOC(O)(c2ccccc2)C1c1ccccc1 (stereo not drawn) ?
uPA surface inh: 3.9%; DT40 TDP1 CPT: inconclusive; TDP1 cell noCPT: -31.9%; IL-1B inflam inh: -21.8; HT1080-NT tox: 2.1%; HT1080 IDH1KD tx: -17.4%

Results for CCCOc1ccc(C2C3=C(Nc4nc(N)[nH]c(=O)c42)c2ccccc2C3=O)cc1 (stereo not drawn) ?
uPA surface inh: -1.2%; DT40 TDP1 CPT: inconclusive; TDP1 cell noCPT: inconclusive; IL-1B inflam inh: -54.9*; HT1080-NT tox: -4.8%; HT1080 IDH1KD tx: -21.1%

What do the screens show for `Cc1cc(C)nc(SCc2nnc(SCC(=O)Nc3nc(-c4ccccc4)cs3)n2-c2ccccc2)n1`?
uPA surface inh: 2.5%; DT40 TDP1 CPT: inconclusive; TDP1 cell noCPT: 18.4µM*; IL-1B inflam inh: 0.0; HT1080-NT tox: 3.5%; HT1080 IDH1KD tx: 4.1%

What do the screens show for `CCCCCCCCn1ccc(=N)cc1`?
uPA surface inh: -9.8%; DT40 TDP1 CPT: 2.06µM*; TDP1 cell noCPT: 1.84µM*; IL-1B inflam inh: -10.3; HT1080-NT tox: inconclusive; HT1080 IDH1KD tx: -22.2%

Results for COc1ccc(Nc2nc(S(=O)(=O)c3ccc(C)cc3)c(Cl)s2)cc1 ?
uPA surface inh: -0.7%; DT40 TDP1 CPT: inconclusive; TDP1 cell noCPT: inconclusive; IL-1B inflam inh: -90.8*; HT1080-NT tox: 23.1µM*; HT1080 IDH1KD tx: 23.1µM*

What do the screens show for `CCc1nc(N2CCN(C(C)=O)CC2)c(C#N)c2c1COC(C)(C)C2`?
uPA surface inh: -10.3%; DT40 TDP1 CPT: -12.7%; TDP1 cell noCPT: -27.2%; IL-1B inflam inh: -27.7; HT1080-NT tox: 14.8%; HT1080 IDH1KD tx: 1.8%

How did CSCCC(=O)Nc1nc(-c2ccccn2)cs1 do in these assays?
uPA surface inh: -3.0%; DT40 TDP1 CPT: 16.4µM*; TDP1 cell noCPT: inconclusive; IL-1B inflam inh: 16.5; HT1080-NT tox: -15.5%; HT1080 IDH1KD tx: -5.1%

How did CC(C)[N+]1(C)[C@@H]2CC[C@H]1CC(OC(=O)[C@@H](CO)c1ccccc1)C2 (stereo partly drawn) do in these assays?
DT40 TDP1 CPT: 4.7%; TDP1 cell noCPT: 0.2%

How did COC(=O)c1ccc(C2c3c(-c4ccccc4O)n[nH]c3C(=O)N2Cc2ccncc2)cc1 (stereo not drawn) do in these assays?
DT40 TDP1 CPT: 18.4µM*; TDP1 cell noCPT: inconclusive

How did CCOc1ccc(-n2nc(CO)c(C(=O)NCc3ccc(Cl)cc3)n2)cc1 do in these assays?
DT40 TDP1 CPT: -17.2%; TDP1 cell noCPT: -23.7%

Results for CSc1nc(N)nc2c1ncn2C1OC(CO)CC1O (stereo not drawn) ?
uPA surface inh: 4.9%; DT40 TDP1 CPT: inconclusive; TDP1 cell noCPT: inconclusive; IL-1B inflam inh: -8.9; HT1080-NT tox: 0.2%; HT1080 IDH1KD tx: -3.9%
